Bioassay records: PubChem BioAssay, National Center for Advancing Translational Sciences (NCATS)
An excerpt weighted towards active compounds, which were near 2.4% of everything screened.
D2 PAM-1 – Beta-Arrestin HTS for Positive Allosteric Modulators of the Human D2 Dopamine Receptor: Potentiators; AID 624464, 2012; 0.23% of 360,000 active; potentiation, % (no concentration beside the values); D(2) dopamine receptor (Homo sapiens), P14416; DiscoveRx D2 beta-arrestin cells, luminescence, 90 min; 100% = 57 uM dopamine signal; in the data active means potentiation above about 50%; inconclusive means mostly about 30% to 49%
Target sequence (P14416 whole entry, looked up): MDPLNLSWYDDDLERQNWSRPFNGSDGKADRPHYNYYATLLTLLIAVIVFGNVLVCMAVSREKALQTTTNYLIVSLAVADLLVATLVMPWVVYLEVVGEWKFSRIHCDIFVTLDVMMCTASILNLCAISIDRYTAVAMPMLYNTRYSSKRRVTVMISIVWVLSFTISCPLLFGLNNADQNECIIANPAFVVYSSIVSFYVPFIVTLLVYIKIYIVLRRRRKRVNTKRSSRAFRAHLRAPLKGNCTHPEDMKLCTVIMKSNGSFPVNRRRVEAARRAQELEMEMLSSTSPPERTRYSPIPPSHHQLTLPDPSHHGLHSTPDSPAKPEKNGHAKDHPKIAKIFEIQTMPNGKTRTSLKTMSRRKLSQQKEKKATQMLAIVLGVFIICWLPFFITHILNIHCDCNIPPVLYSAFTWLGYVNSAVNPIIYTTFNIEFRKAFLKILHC
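PathHunter D2 cells, attached overnight at 37 deg C, received compound in DMSO plus dopamine at EC20 (50 nM final) for 90 min at 37 deg C. Beta-arrestin recruitment was read as luminescence after 1 h with detection reagent at ambient temperature.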
D2 PAM-2 – HTS Assay for Positive Allosteric Modulators of the Human D2 Dopamine Receptor: Primary Screen for Potentiators; HEK293 T-REx D2, calcium flux, EC20 dopamine potentiation; 0.34% of 340,000 active; potentiation, % at 10 µM; AID 485347, 2010; D(2) dopamine receptor (Homo sapiens), P14416;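 active means potentiation over 3 SD above the plate norm, cut at about 30% in these data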; further: 0% is about no effect
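Cells plated with tetracycline inducer and held overnight at 30 C; calcium dye loaded 30–90 min at room temperature; baseline taken, compound added and read 180 s; EC20 dopamine then added and read 180 s.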
D2 antagonist – HTS Assay for Allosteric Antagonists of the Human D2 Dopamine Receptor: Primary Screen for Antagonists. inhibition, % at 10 µM. 2% of 340,000 active. D(2) dopamine receptor (Homo sapiens), P14416. HEK293 TREx D2 cells, calcium flux, dopamine EC80. AID 485344, 2010; in the data active means inhibition above about 30%; inactive means below that, where a call was filed; further: 0% is about no effect
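Calcium mobilization kinetics were recorded at 1 s intervals in tetracycline-induced HEK293 T-REx D2 cells, first for 180 s after compound addition and then 180 s after EC80 dopamine.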
D2 ag-1 – HTS Assay for Allosteric Agonists of the Human D2 Dopamine Receptor: Primary Screen for Agonists; HEK293 T-REx D2 cells, calcium flux agonist mode; 0.53% of 340,000 active; activation, % at 2 µM; D(2) dopamine receptor (Homo sapiens), P14416; AID 485358, 2010;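 active means activation over 3 SD above normal in the single-dose calcium agonist read, cut at about 30% in these data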; further: 0% is about no effect
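Tetracycline-induced HEK293 Trex cells with D2 receptor force-coupled to calcium signaling, plated overnight at 30 C and loaded with no-wash calcium dye. Calcium flux read kinetically for 180 s after compound addition; responses flag agonists.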
D2 ag-2 – Beta-Arrestin HTS for Positive Allosteric Modulators of the Human D2 Dopamine Receptor: Agonists | D(2) dopamine receptor (Homo sapiens), P14416 | DiscoveRx PathHunter D2 beta-arrestin, luminescence, 90 min; 100% = 57 uM dopamine signal | activation, % (no concentration beside the values) | 0.084% of 360,000 active | AID 624465, 2012; in the data active means activation above about 40%; inconclusive means between about 15% and that limit
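Agonist mode: compounds alone added to overnight-plated D2 PathHunter cells for 90 min at 37 C, with 57 uM final dopamine (EC100) defining full response. Beta-arrestin recruitment detected by chemiluminescent reagent, read after 1 h at ambient temperature.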
Numbers without * were called inactive; ? = inconclusive; . = no result shown.

SMILES	D2 PAM-1	D2 PAM-2	D2 antagonist	D2 ag-1	D2 ag-2
CCOC(=O)c1[nH]c2ccccc2c1NC(=S)Nc1ccccc1	13.0	16.1	5.4	0.7	?
C=CCn1c(=O)[nH]c2nc3cc(N=CN(C)C)c(C)cc3nc2c1=O	-11.0	3.5	-6.3	30.5*	-4.2
CC(C)Cc1nnc(NS(=O)(=O)Cc2ccccc2)s1	0.1	6.2	32.0*	-0.4	0.3
COc1ccccc1N1CCN(C(=O)c2ccc(CS(=O)(=O)c3ccccc3OC)o2)CC1	-20.7	47.0*	0.6	-1.9	2.0
N#CC1=C(N)Oc2cc(O)c(Cl)cc2C1c1ccccc1F (centres undefined)	19.3	-4.0	-29.4	44.1*	7.9
CCc1ccc(CNC(=O)CSc2cc(=O)n(C)c3ccc(Cl)cc23)cc1	.	-3.5	.	0.2	.
CCOC(=O)c1ccc(NC(=O)NCCOCCn2c(=O)oc3ccccc32)cc1	.	-0.2	.	.	.
O=C(CSc1nc2c([nH]c3ccccc32)c(=O)n1-c1ccccc1)NCc1ccc(F)cc1	.	13.1	.	-0.2	.
O=[N+]([O-])c1cc(-c2nc(-c3ccncc3)no2)cc([N+](=O)[O-])c1	95.4*	2.7	6.1	-0.5	?
Cc1cc(C(=O)OCC(=O)NNC(=O)c2cccs2)ccc1[N+](=O)[O-]	-1.6	11.5	-11.7	0.5	1.9
N#Cc1c(-c2cccs2)cc(-c2cccnc2)nc1N	-1.3	-2.1	48.7*	0.2	-0.4
CCCCCn1c(NCc2ccco2)nc2ccccc21	-3.7	-1.2	34.0*	-0.5	-2.3
CCCCC(Sc1nc(N)c(NC(=O)c2ccc(OCC)cc2)c(=O)[nH]1)C(=O)O (centres undefined)	-5.0	31.2*	-6.5	0.1	-2.2
Cn1c(=O)c2c(nc(OCc3cccnc3)n2Cc2c(F)cccc2Cl)n(C)c1=O	-8.8	.	43.3*	0.3	-2.0
CC1CC(C)(C)NC(=S)N1CC(=O)N1CCN(Cc2ccccc2)CC1 (centres undefined)	-2.1	-0.2	-5.6	-0.3	-0.3
O=C1Cc2cc(S(=O)(=O)N3CCCCC3)cc3c2N1CCC3	.	-8.5	.	0.9	.
CCOc1ccc(NC(=O)c2cc(OC)nc3ccccc23)cc1	-10.8	-3.1	56.9*	-0.8	-4.2
COc1cc(CN2CCc3ccccc3C2)ccc1O	-30.3	-22.0	19.3	4.5	-2.5
OCc1ccccc1OCCCN1CCC(Cc2ccccc2)CC1	-14.6	-22.4	40.5*	2.4	-1.8
COc1ccc(-c2csc(C3=C(O)CN(Cc4ccc(Cl)cc4)C3=N)n2)cc1OC	-20.6	-17.8	73.5*	0.5	0.6
N#Cc1ccccc1OCc1nnc(-c2ccccc2Br)o1	-1.2	-4.5	11.7	0.2	2.2
Cc1cc(C)c2c(n1)nn1c(NCCCn3ccnc3)cc(C)nc21	.	33.8*	-16.7	0.3	.
O=c1c2nncn2c2cc(C(F)(F)F)ccc2n1CCNc1ncc(C(F)(F)F)cc1Cl	-2.3	-3.5	-14.6	-1.9	-5.4
COc1ccc(C(CNC(=O)c2cccc([N+](=O)[O-])c2)N2CCOCC2)cc1 (centres undefined)	.	-9.7	.	0.0	.
CCN(CC)c1ccc(/C=C/c2cc(-c3ccccc3)c3ccccc3n2)cc1	-2.6	-5.9	43.3*	53.8*	1.9
SMILES	D2 PAM-1	D2 PAM-2	D2 antagonist	D2 ag-1	D2 ag-2
CCOc1ccc(-c2nnc(SCC(=O)Nc3cccc(C#N)c3)o2)cc1	.	7.1	.	.	.
CN(O)/C=C1\C(=O)Nc2ccccc21	130.7*	12.8	-1.8	0.6	7.6
CCCCOC(=O)C1=C(C)NC(=O)NC1c1ccc([N+](=O)[O-])s1 (centres undefined)	57.8*	4.8	4.8	1.8	2.0
CCCCNc1ccc(C(CC(N)=O)NC(=O)Cc2cccc3ccccc23)cc1[N+](=O)[O-] (centres undefined)	-0.6	-4.6	-0.8	0.7	-1.2
O=C(CN1C(=O)COc2ccc(S(=O)(=O)N3CCOCC3)cc21)N1CCN(c2ccc(F)cc2)CC1	.	1.3	.	0.5	.
Cc1nc2ccccc2c(=O)n1/N=C/c1ccc(O)c(O)c1O	10.3	-0.1	6.4	-0.3	47.8*
COc1ccc(-c2cn[nH]c2-c2ccc(OCc3ccc([N+](=O)[O-])cc3)cc2O)cc1	52.3*	.	.	.	11.9
CN(C)c1ccc(/C=C/C(=O)c2cccc(Br)c2)cc1	-6.0	-2.8	2.0	112.9*	2.0
COc1ccc(-c2nnc(SCC(=O)c3[nH]c(C)c(C(C)=O)c3C)o2)cc1	-4.1	38.1*	-8.5	0.4	0.8
COc1cc(/C=C2\SC(N3CCc4ccccc4C3)=NC2=O)cc(OC)c1OC	-23.2	-28.9	56.3*	0.5	-7.8
COc1ccc(-n2nc([N+](=O)[O-])c(=NC3CCN(Cc4ccccc4)CC3)n2O)cc1	15.7	-49.2	71.2*	0.3	?
FC(F)(F)c1nnc2ccc(NCc3ccccc3)nn12	2.0	2.5	79.7*	-0.3	3.9
CCOc1ccc(C(=O)CCC(=O)NNC(=O)CCN2CCN(c3ccccc3)CC2)cc1	-13.1	.	.	.	9.6
CCOC(=O)c1ccccc1NC(=O)CSc1nccn1Cc1ccco1	.	-5.7	.	1.0	.
CC(=O)Oc1ccc2c(c1)Oc1cc(OC(C)=O)ccc1C21OC(=O)c2ccccc21	?	-24.4	83.5*	165.4*	7.0
Clc1ccc(CNC2CCN(Cc3ccccc3)CC2)cc1	-13.3	1.2	-11.8	2.8	-3.1
O=C(NC1CCN(Cc2ccccc2)CC1)C1CCN(S(=O)(=O)c2ccc(Cl)cc2)CC1	-17.0	-13.8	33.2*	0.9	-6.4
Cn1cc(CN2CCC(O)CC2)c(-c2ccc(Oc3ccccc3)cc2)n1	-12.4	-13.6	10.3	0.8	-6.9
Fc1ccc(N/N=C2/CC(c3ccccc3)Oc3ccccc32)c(F)c1 (centres undefined)	82.0*	-3.7	2.7	-0.3	14.4
CC(CN(C)C)CN1c2ccccc2CCc2ccccc21 (centres undefined)	-5.0	-23.6	73.5*	4.1	-7.8
CCOC(=O)C1(CCOC)CCN(Cc2nc(-c3cccs3)oc2C)CC1	-14.2	-21.7	31.4*	0.6	-3.0
CC(=O)c1cccc(N(C(=O)Cn2nnc3ccccc32)C(C(=O)NCc2ccccc2)c2ccc(F)cc2)c1 (centres undefined)	.	10.9	.	.	.
CCN(CC)CCCNC(=S)N1CCN(c2nc3ccccc3n2CC)CC1	-20.5	-16.7	47.7*	1.8	5.8
O=C(COc1ccc(S(=O)(=O)N2CCCC2)cc1Cl)NCc1ccccn1	-1.6	-4.8	-11.1	0.1	-0.7
O=[N+]([O-])c1nn(-c2ccccc2)n(O)c1=NCCc1ccccc1	160.6*	-3.1	-2.4	0.6	?
CN(C)S(=O)(=O)N1CCc2ccc(NC(=O)C3CCCO3)cc2C1 (centres undefined)	-5.4	0.1	31.3*	0.8	-0.8
COc1cccc(NC(=O)/C=C/c2ccccc2[N+](=O)[O-])c1	-27.6	-20.6	-4.6	-0.8	-0.1
